Measured values: PubChem BioAssay (NCI)
The panel holds about 83,000 compounds, 20% with a hit somewhere; the sample as a whole holds those more often.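 Negative percent growth values reflect cell death: -40 means 40% of the cells present at the start died, and -100 means all died.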 Active and inactive are the calls of the source. The calls were made as follows: active = growth percent below 10; inactive = the rest.

test system: HOP-62 NSCLC; assay: NCI-60 one-dose screen, 48 h (100 = growth as untreated, 0 = no growth, -100 = all killed); settings: 10 µM unless noted

| SMILES | growth |
| --- | --- |
| CCn1c(Cc2ccccc2Nc2c(Cl)cccc2Cl)nnc1SCC(=O)Nc1cccc(OC)c1 | 94.2% (inactive) |
| COc1ccc2nc(C)cc(Sc3nc4ccccc4s3)c2c1 | 57.5% (inactive) |
| COc1cnc2c(c1)C(=O)c1c-2n(CCCN2CCN(C)CC2)c(=O)c2cc(Cl)ccc12 | 20.5% (inactive) |
| c1cn2cc(-c3ccc4ncn(C5CCCCC5)c4c3)nc(-c3ccc4c(c3)ncn4C3CCCCC3)c2n1 | -55.4% (active) |
| CN1C(=O)N(C)C2C1NN=c1s/c(=C\c3ccc(C(F)(F)F)cc3)c(=O)n12 (stereo not drawn) | 31.9% (inactive) |
| CN1C(=O)N(C)C2C1NN=c1s/c(=C\c3ccsc3)c(=O)n12 (stereo not drawn) | 46.8% (inactive) |
| C/C(=N\Nc1ccc([N+](=O)[O-])cn1)c1ccc(N)cc1 | 109% (inactive) |
| COc1ccccc1/C=N\Nc1ccc([N+](=O)[O-])cn1 | 106% (inactive) |
| CCCCCCCCCCCCCCCCCC(=O)[O][Sn]([CH2]CCC)([CH2]CCC)[CH2]CCC | -89.5% (active) |
| C[C@H](NC(=O)c1snnc1C1CC1)c1c(F)cccc1Cl | 107% (inactive) |
| CC(C)c1cccc(C#N)c1 | 111% (inactive) |
| CN1C(=O)N(C)C2C1NN=c1s/c(=C\c3ccc(Br)cc3)c(=O)n12 (stereo not drawn) | 32.4% (inactive) |
| O=C1SCN(Cc2ccccc2)CN1Cc1ccccc1 | 102% (inactive) |
| C[N+](C)(C)CC(=O)N/N=C\c1ccco1 | 86.5% (inactive) |
| COc1cc(C2CC(c3ccc(Cl)cc3)=NN2C(C)=O)ccc1Oc1nc2c(c(=O)n(C)c(=O)n2C)n1C (stereo not drawn) | 98.7% (inactive) |
| CCN1CCN(Cc2ccc(NC(=O)Nc3ccc(-n4ccc5c(NC(=O)c6ccccc6)nccc54)cc3)cc2C(F)(F)F)CC1 | -78.4% (active) |
| Nc1nc(N)c2cc(NCc3ccc(Cl)c(Cl)c3)ccc2n1 | -85.6% (active) |
| O=c1oc2ccccc2cc1-c1cc(-c2ccc(-c3cc(-c4cc5ccccc5oc4=O)nc(-c4cc5ccccc5oc4=O)c3)cc2)cc(-c2cc3ccccc3oc2=O)n1 | 93.3% (inactive) |
| C=C1C(=O)O[C@H]2[C@H]1CC/C(COC(=O)N[C@@H](Cc1c[nH]c3ccccc13)C(=O)OC)=C\CC[C@@]1(C)O[C@@H]21 | 68.8% (inactive) |

| SMILES | growth |
| --- | --- |
| COc1cc(OC)c(Cl)cc1N | 104% (inactive) |
| COC(=O)c1ccc2c(c1)nc(-c1cc3ccccc3[nH]c1=O)n2-c1cc(C(C)(C)C)[nH]n1 | 66.5% (inactive) |
| Fc1ccc(-c2nc(-c3ccc(-c4nc5ccc(F)cc5[nH]4)cc3)no2)cc1 | 79.6% (inactive) |
| CCCC(CCC)(C(N)=O)C(=O)O | 98.6% (inactive) |
| CNC(=O)OC1C(O[C@H]2C[C@H]3[C@@H]4CC=C5C[C@@H](O)CC[C@]5(C)[C@H]4CC[C@]3(C)[C@H]2[C@H](C)C(=O)CCC(C)C)OCC(O)C1OC1OCC(O)C(O)C1OC(=O)c1ccc(OC)cc1 (stereo partly drawn) | 0.544% (active) |
| CC(=O)O[C@@H]1CC2C(C)(C)CCCC2(C)C2=C1C(=O)C(C(C)C)=CC2=O (stereo partly drawn) | -25.6% (active) |
| CC(=O)Oc1c(Cl)c(Cl)c(Cl)c(Cl)c1Cl | 95.9% (inactive) |
| Oc1c(C(Nc2ccccc2Br)c2ccccc2)ccc2cccnc12 (stereo not drawn) | 19.6% (inactive) |
| O=C1C(Cl)=C(Nc2cccc3ccccc23)C(=O)c2ccccc21 | 84.9% (inactive) |
| Nc1c(C(=O)Nc2ccccc2)sc2nc3c(cc12)C(=O)CCC3 | 39.9% (inactive) |
| CCOCCNc1ccc(S(=O)(=O)c2ccc(N)cc2)cc1N | 110% (inactive) |
| CCCCSc1ncnc2c1ncn2C1CCCCO1 (stereo not drawn) | 105% (inactive) |
| CCNCCCn1c2c(c3ccc(Cl)cc3c1=O)C(=O)c1cc(OC)cnc1-2 | -18.8% (active) |
| COc1ccc2nc3ccccc3c(NCc3ccc(C)cc3)c2c1 | 39% (inactive) |
| C=CCOC(=O)C1=C(C)NC2=C(C(=O)CCC2)C1c1ccc(F)cc1 (stereo not drawn) | 85.9% (inactive) |
| O=C(O)C(CCc1ccccc1)NCc1ccccc1 (stereo not drawn) | 93.3% (inactive) |
| COc1ncnc2[nH]cc(CN3CCN(c4ccc(F)cc4)CC3)c12 | 107% (inactive) |
| O=S(=O)(Cc1ccc(Cl)cc1Cl)c1ccc(Cl)cc1 | 36.5% (inactive) |
| COc1ccc(-c2nc3ccccc3n3cccc23)cc1 | 116% (inactive) |
